# PubChem BioAssay
# Calls of active or inactive are those of the source.
# Legend:
# Albumin (Bos taurus) = Albumin (Bos taurus) (UniProt P02769); assay: compounds binding labelled BSA control protein – biochemical, small-molecule microarray, Alexa647 label, 635/667 nm fluorescence, artefact control for SMM control protein annotation, profiling panel (AID 1118); conditions: BSA-A647 binding, fluorescence 635 nm, higher = more signal;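 also: score merges 667 nm emission intensity and signal-to-noise per printed compound spot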
# Albumin (Bos taurus), sequence (P02769 whole entry, looked up): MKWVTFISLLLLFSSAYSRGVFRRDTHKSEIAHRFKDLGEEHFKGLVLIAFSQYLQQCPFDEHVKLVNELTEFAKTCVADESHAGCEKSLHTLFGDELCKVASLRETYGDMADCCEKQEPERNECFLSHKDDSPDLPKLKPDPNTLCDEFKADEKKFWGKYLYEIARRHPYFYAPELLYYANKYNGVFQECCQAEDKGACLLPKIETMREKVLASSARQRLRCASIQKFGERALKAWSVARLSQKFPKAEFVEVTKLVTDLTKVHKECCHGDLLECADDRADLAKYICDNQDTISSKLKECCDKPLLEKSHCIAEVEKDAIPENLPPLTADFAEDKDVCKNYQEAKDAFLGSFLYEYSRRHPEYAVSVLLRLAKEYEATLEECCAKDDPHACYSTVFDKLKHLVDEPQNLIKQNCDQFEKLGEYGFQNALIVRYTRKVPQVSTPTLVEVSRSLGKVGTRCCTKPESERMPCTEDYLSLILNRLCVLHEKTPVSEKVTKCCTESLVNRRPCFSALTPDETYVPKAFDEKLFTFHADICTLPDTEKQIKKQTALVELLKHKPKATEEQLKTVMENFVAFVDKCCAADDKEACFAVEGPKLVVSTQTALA
# [1] = probe aXIP binding to arrayed compounds – biochemical, NeuroSMM set, 635/667 nm fluorescence, primary screen (AID 1119); conditions: small-molecule microarray, higher = more signal, called active from +8 up or from −8 down;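 also: probe is the protein aXip251-270 applied at 1 µg/mL to compound-printed slides; binding of probe to printed compounds measured as 667 nm fluorescence plus signal to noise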
# [2] = probe aNOTCH3 binding on compound microarray – biochemical, small-molecule microarray, 635/667 nm fluorescence, primary screen (AID 1120); conditions: higher = more signal;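 also: probe is a biotin-tagged antibody raised against NOTCH3 rather than NOTCH3 protein; score merges spot fluorescence near 667 nm with spot signal to noise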
# [3] = probe aNOTCH2 binding on compound microarray – biochemical, small-molecule microarray, 635/667 nm fluorescence, primary screen (AID 1121); conditions: higher = more signal;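 also: score merges feature fluorescence read at 667 nm with its signal to noise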
# [4] = target: Carbonic anhydrase 2 (Homo sapiens) (UniProt P00918); assay: compounds binding carbonic anhydrase 2 – biochemical, small-molecule microarray, Alexa647-labelled CAII, profiling panel (AID 1122); conditions: CAII-A647 binding fluorescence, higher = more signal
# [5] = COS7 lysate on small-molecule microarray, probe aHis, 635 nm (AID 1123); conditions: COS7 cell lysate, fluorescence, higher = more signal;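 also: z-score combines 667nm fluorescence intensity with signal-to-noise per printed compound spot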
# [6] = probe aLAP1 signal on lysate-treated microarray – cell lysate, small-molecule microarray, COS7 lysate, primary screen (AID 1124); conditions: probe aLAP1, fluorescence, higher = more signal;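 also: lysate comes from COS7 cells expressing LAP1 and is applied at 0.3 µg/mL; score merges spot fluorescence near 667 nm with signal-to-noise over triplicate slides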
# Sam68 (KHDRBS1) = assay: compounds binding KHDRBS1 protein – biochemical, small-molecule microarray, 635 nm fluorescence, primary screen (AID 1125); conditions: higher = more signal;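 also: score merges 667 nm channel intensity with signal to noise over triplicate slides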
# [7] = test system: Chordin-like protein 2 (CHRDL2); assay: compounds binding chordin-like 2 – biochemical, small-molecule microarray, 635 nm fluorescence, primary screen (AID 1126); conditions: fluorescence 635 nm, higher = more signal;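 also: printed compound slides probed with Chrdl2 protein at 4 µg/mL for 1 h at 4 C; score merges 667 nm emission intensity with signal to noise over three replicate slides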
# [8] = target: Concanavalin-A (Canavalia ensiformis) (UniProt P02866); assay: compounds binding concanavalin A lectin – biochemical, small-molecule microarray, Alexa647 label, 635 nm, artefact control for SMM control protein annotation, primary screen (AID 1127); conditions: ConA-A647 binding fluorescence, higher = more signal;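 also: z combines 667 nm emission intensity with signal-to-noise across three replicate slides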
# Concanavalin-A (Canavalia ensiformis), sequence (P02866 whole entry, looked up): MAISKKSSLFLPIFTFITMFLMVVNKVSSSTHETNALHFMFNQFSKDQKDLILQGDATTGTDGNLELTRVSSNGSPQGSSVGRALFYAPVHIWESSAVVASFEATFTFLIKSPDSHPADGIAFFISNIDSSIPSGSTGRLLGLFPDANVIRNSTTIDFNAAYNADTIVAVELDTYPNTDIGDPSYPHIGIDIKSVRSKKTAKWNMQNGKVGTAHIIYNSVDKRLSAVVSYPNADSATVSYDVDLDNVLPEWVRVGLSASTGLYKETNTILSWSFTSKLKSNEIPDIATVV
SMILES,composite z-score (Albumin (Bos taurus)),composite Z-score [1],composite z-score [2],composite z-score [3],composite z-score [4],composite z-score [5],composite z-score [6],composite z-score (Sam68 (KHDRBS1)),composite z-score [7],composite z-score [8]
COC(=O)[C@@]1(Cc2ccc(F)cc2)[C@H]2c3cc(C(=O)N(C)C)n(CCc4c[nH]c5ccc(OC)cc45)c3C[C@H]2CN1C(=O)c1ccccc1,0.655,0.0904 (inactive),0.351,0.317,0.617,2.74,0.606,1.1,-0.705,-0.203
C[N+](C)(C)CCCC[C@@H]1NC(=O)[C@H]2C[C@@H](C(=O)O)[C@@H](c3cccc(OCCO)c3)N2C1=O,0.969,3.73 (inactive),1.14,0.402,0.758,3.12,1.07,1.31,1.17,1.22
COCCn1c(C(=O)N2CCCC2)cc2c1C[C@H]1CN(C(=O)c3ccccc3)[C@@](Cc3ccc(OC)cc3)(C(=O)OC)[C@@H]21,1.11,0.433 (inactive),0.512,0.384,0.868,2.11,1.11,0.424,-0.975,1.05
COCC1C2CC[C@H]3C(OCc4ccc(F)cc4C(F)(F)F)OC[C@]4(C)[C@H]3C2=C(CN4C(=O)OC(C)(C)C)[C@H](C)C1COC (stereo not given in full),1.05,0.973 (inactive),0.202,0.214,0.698,3.39,0.63,1.2,-1.12,1.13
CCCCCCC#C[Si](O[C@H](c1ccccc1)c1cn([C@H](C)c2ccccc2)nn1)(C(C)C)C(C)C,0.672,0.282 (inactive),0.155,-0.0843,-0.0858,0.19,-0.164,0.729,0.267,0.809
C=C(C(=O)CC[C@@H](OC(=O)c1cccnc1)c1ccc(OCCO)cc1)C(C)C,-0.541,-0.471 (inactive),0.123,-0.179,0.0384,-0.266,0.354,0.921,0.606,0.303
O=C1O[C@H](c2ccccc2)[C@H](c2ccccc2)N2[C@H]1[C@@H](C(=O)NC[C@H](O)c1ccccc1)[C@]1(C(=O)Nc3ccc(C#CC4=CCCCC4)cc31)[C@H]2c1ccc(O)cc1,0.296,-1.22 (inactive),0.0112,-0.124,0.397,1.98,0.826,1.29,0.594,1.09
[N-]=[N+]=NCc1ccccc1C[C@@]1(C(=O)NCc2ccccc2)N=C(c2ccc(OCCCO)cc2)O[C@@H]1c1ccccc1CN=[N+]=[N-],0.684,0.936 (inactive),0.328,0.273,0.669,2.21,0.745,1.3,-0.106,1
O=C1c2ccccc2[C@](Cc2ccccc2I)(C(=O)O)[C@H](c2ccc(CO)cc2)N1Cc1ccccc1C(F)(F)F,0.449,-0.249 (inactive),-0.0647,-0.106,0.583,1.91,1.77,0.431,-0.697,0.918
O=C(NCCN1CCOCC1)[C@@H]1c2ccccc2C(=O)N(Cc2cc(F)cc(C(F)(F)F)c2)[C@H]1c1ccc(CO)cc1,-0.265,-0.543 (inactive),0.49,-0.222,0.724,2.53,-0.062,0.463,-1.55,-0.287
